Measurements as given in ChEMBL document CHEMBL4513216, “Probing the Open Global Health Chemical Diversity Library for Multistage-Active Starting Points for Next-Generation Antimalarials” (ACS Infect Dis, 2020).
About 8,600 (12%) of roughly 69,000 compounds showed an effect of 50% or more. For the sample, strong results were picked, then their nearest neighbours and some compounds at random.

The compounds below were run on Plasmodium berghei (assay: Screen against P. berghei liver stage (PbLuc), transformed with Luciferase, at 10uM). Settings: tested at 10 uM.
Type: functional, HepG2
For `O=C(C1SCCc2sccc21)N1CC(O)C1` (configuration not stated), the INHIBITION was 6.33%. In the case of `c1cnc(N2CCOC3(CCN(CC4CCCCC4)CC3)C2)nc1`, the INHIBITION is reported as 34.7%. `O=C(NCC1CCOCC1)[C@@H]1C[C@@H]2[C@@H](CCN2Cc2nccs2)O1` gave an INHIBITION of 21.1%. Compound `COCC(C)NC(=O)c1cn(C(C)C)cc2c(=O)[nH]nc1-2` (configuration not stated) has an INHIBITION of 22%. Work on `COc1ccc(CN2CCc3nnc(COCCN(C)C)n3CC2)cc1` yielded an INHIBITION of 22.4%. For `CC(C)n1cc(C(=O)NCCCc2csc(N)n2)cn1`, the INHIBITION was 69.1%. Compound `COc1cc(C)sc1C(=O)NCCC(=O)N(C)c1ccccc1` has an INHIBITION of 78.2%. With `CN1CCN([C@@H]2CCN(C3CCOCC3)[C@H]2Cc2cnn(C)c2)CC1` the INHIBITION was -8.85%. `Fc1ccc(-c2n[nH]cc2CNCCn2cccn2)cc1` gave an INHIBITION of 77.6%. `CCC1(CO)CCCN(C(=O)c2cc(COc3ccccc3F)[nH]n2)C1` (configuration not stated) gave an INHIBITION of -39.3%. `O=c1[nH]c2c(-c3ccccn3)nsc2c(=O)n1CC1CC1` gave an INHIBITION of 7.3%. `O=C(NCC(O)c1ccccc1)Nc1cccs1` (configuration not stated) gave an INHIBITION of -39.3%. Compound `O=C(CCCc1ccccc1)N1CCC(Nc2cccnn2)CC1` has an INHIBITION of -6.44%. `COCC(=O)N1CCn2c(Cn3cncn3)cnc2C1C` (configuration not stated) gave an INHIBITION of 36.2%. `c1cnc(N2CC3(CCN(CC4CCOC4)CC3)c3ccccc32)nc1` (configuration not stated) showed an INHIBITION of 18.7%. `O=C(CNC(=O)N1CCc2c([nH]c3ccc(Cl)cc23)C1)NCCCO` gave an INHIBITION of 4.25%. `Cc1cnn(CC2CN(c3nc4ccccc4o3)CCO2)c1` (configuration not stated) gave an INHIBITION of 44.1%. `Cc1cn2nc(N3CCN(Cc4c(C)noc4C)CC3)sc2n1` gave an INHIBITION of 58.5%. Compound `COc1cc(OCC(=O)NCCc2ccccc2)cc(OC)c1OC` has an INHIBITION of -13.2%. `O=C(NC1CC1)C1CCN(c2snc3ccccc23)CC1` was tested, and the INHIBITION was 37.9%. `Cc1cccc(OCCC(=O)N(C)CCC#N)c1C` was tested, and the INHIBITION was -33.2%. `O=C1NC2(CCN(Cc3cccnc3)CC2)CC1c1ccncc1` (configuration not stated) showed an INHIBITION of 49.5%. Compound `O=C(O)c1ccnc(SCC(=O)c2ccccc2)c1` has an INHIBITION of 9.55%. `COc1ccc(N2CCC(N3CCOC(C(F)(F)F)C3)CC2)cc1` (configuration not stated) gave an INHIBITION of -25.2%. `CC(=O)N1N=C(c2ccccc2)OC1C(=O)NCCN(C(C)C)C(C)C` (configuration not stated) gave an INHIBITION of 30.3%. Work on `O=C1COC2(CCN(Cc3ccco3)CC2)CN1CCn1cccn1` yielded an INHIBITION of 4.02%. For `Fc1ccc(-c2noc([C@@H]3Cc4nc[nH]c4CN3)n2)cc1`, the INHIBITION was -9.26%. Work on `Cc1nccc([C@H]2C[C@@H]3CCN(C(=O)c4c(C)noc4C)C[C@H]3O2)n1` yielded an INHIBITION of -3.88%. `Cc1nc(C2CCCN2C(=O)CCCn2cccn2)no1` (configuration not stated) gave an INHIBITION of -25.9%. In the case of `CN(Cc1ccc([S+](C)[O-])cc1)c1ccc(Br)cn1` (configuration not stated), the INHIBITION is reported as 43.7%. Work on `Cc1c(C(=O)NCC(C)C)nnn1-c1cccc2c1CCN(CCO)C2` yielded an INHIBITION of 45.7%. Work on `FC(F)CN1CCC(NCCc2ccc(-n3cccn3)cc2)CC1` yielded an INHIBITION of 6.83%. With `CCC(CO)N(Cc1cccc(-n2cccn2)c1)Cc1cccs1` (configuration not stated) the INHIBITION was 53.2%. With `O=C1COC2(CCN(Cc3ccc(F)cc3)CC2)CN1` the INHIBITION was -7.35%. `Cc1csc(CCNC(=O)N2CCC(n3cccc3)CC2)n1` was tested, and the INHIBITION was -6.04%. Compound `OC1(c2ccc(F)cc2)CCN(Cc2ccccc2N2CCCC2)CC1` has an INHIBITION of 43.4%. `O=c1cc(Cn2ccnc2)nc2n1CCCN(Cc1ccc(F)cc1)C2` showed an INHIBITION of -3.52%. In the case of `CC1c2ncc(CNC(=O)C3CC3)n2CCN1Cc1ccncc1` (configuration not stated), the INHIBITION is reported as 6.55%. For `COCCc1noc(CN(C)C(=O)C(C)N2CCc3ccccc3C2)n1` (configuration not stated), the INHIBITION was 2.29%. `Cc1nc(-c2ccoc2)n(CC(=O)NCC(C)C)c1C` gave an INHIBITION of -8.28%. For `CN1CCN(Cc2cccnc2)C2(CCN(c3ncc(F)cn3)C2)C1=O` (configuration not stated), the INHIBITION was -8.19%. For `Cc1nnc(SCCCNc2cc(C3CC3)ncn2)s1`, the INHIBITION was 58.8%. In the case of `CCCN1CCc2nc(N3CCOCC3)nc(NC(C)C)c2C1`, the INHIBITION is reported as 69.3%. Work on `CCc1nnc(CN(C)CC2CCCCC2)o1` yielded an INHIBITION of 61.1%. `Cc1noc([C@H]2C[C@H]3OCC[C@H]3N(Cc3scnc3C)C2)n1` gave an INHIBITION of 0.777%. `CCn1cc(S(=O)(=O)NCC(c2ccccc2)N2CCOCC2)c(C)n1` (configuration not stated) was tested, and the INHIBITION was 8.335%. Compound `Cc1cc(C(=O)N2CCC(n3nc(C)cc3C)C2)c2ccc(F)cc2n1` (configuration not stated) has an INHIBITION of 37.3%. In the case of `CCc1cn[nH]c1C1CCN(c2cc(C)c3ccc(OC)cc3n2)CC1`, the INHIBITION is reported as 71.1%. `CCc1nc(C)c(C(=O)NCCNC(=O)Cc2cccc(F)c2)s1` showed an INHIBITION of -27.9%. `CCc1cc(NCC(O)CN2CCCCC2)n2ncnc2n1` (configuration not stated) showed an INHIBITION of -0.79%. `O=C(CC1CC1)N1CCC2(CC1)CN(c1ncccn1)CCO2` showed an INHIBITION of 50%. `CN(Cc1ccccc1-n1cccn1)c1nc(N)nc2c1CCNCC2` was tested, and the INHIBITION was -18%.
